# Data published in PMC11062922 (Nature Chemical Biology, 2023).
# Test system: FYN
# Set-up: species or system human, MV4-11 + K-562 + COLO205 + SK-N-BE2 + OVCAR-8
# Conditions: read-out: apparent Kd; compound concentrations:100 nM and 1000 nM (sheet 'Samples'); n = 1
row,Compound,potency estimated from few doses
1,NCCNS(=O)(=O)c1ccc(-c2ccnc3[nH]ccc23)cc1 [GSK977617A],1010 nM
2,O=C1NC(=O)C(N2CCc3ccccc32)=C1c1ccccc1Cl [SB-373598],250 nM
3,Cl.Cl.NCC(C(=O)Nc1cc(Br)c(-c2ccnc3[nH]ccc23)s1)c1ccccc1.NCC(C(=O)Nc1cc(Br)c(-c2ccnc3[nH]ccc23)s1)c1ccccc1 (stereo not drawn) [GSK1269851A],680 nM
4,CNC(=O)c1ccccc1Nc1nc(Nc2ccc(N3CCOCC3)cc2)ncc1Cl.Cl [GSK1576028A],369 nM
5,CN1C[C@@H]2Cn3c(c(C4=C(c5cn(C)c6ccccc56)C(=O)NC4=O)c4ccccc43)C[C@H]2C1.Cl [RO0320234-001],209 nM
6,Cc1ccc2c(-c3ccncc3)c(-c3ccc(F)cc3)nn2c1.Cl [GW461484A],1170 nM

# Test system: GAK
# Set-up: species or system human, MV4-11 + K-562 + COLO205 + SK-N-BE2 + OVCAR-8
# Conditions: read-out: apparent Kd; compound concentrations:100 nM and 1000 nM (sheet 'Samples'); n = 1
row,Compound,potency estimated from few doses
1,NCCNS(=O)(=O)c1ccc(-c2ccnc3[nH]ccc23)cc1 [GSK977617A],280 nM
2,O=C1NC(=O)C(N2CCc3ccccc32)=C1c1ccccc1Cl [SB-373598],167 nM
3,Cl.Cl.NCC(C(=O)Nc1cc(Br)c(-c2ccnc3[nH]ccc23)s1)c1ccccc1.NCC(C(=O)Nc1cc(Br)c(-c2ccnc3[nH]ccc23)s1)c1ccccc1 (stereo not drawn) [GSK1269851A],63 nM
4,CC(C)N1CCC(n2cnc(-c3ccc(F)cc3)c2-c2ccnc(N)n2)CC1 [SB-223132],333 nM
5,CNC(=O)c1ccccc1Nc1nc(Nc2ccc(N3CCOCC3)cc2)ncc1Cl.Cl [GSK1576028A],90.3 nM
6,CN1C[C@@H]2Cn3c(c(C4=C(c5cn(C)c6ccccc56)C(=O)NC4=O)c4ccccc43)C[C@H]2C1.Cl [RO0320234-001],186 nM
7,Cc1ccc2c(-c3ccncc3)c(-c3ccc(F)cc3)nn2c1.Cl [GW461484A],319 nM

# Test system: GSK3A
# Set-up: species or system human, MV4-11 + K-562 + COLO205 + SK-N-BE2 + OVCAR-8
# Conditions: read-out: apparent Kd; compound concentrations:100 nM and 1000 nM (sheet 'Samples'); n = 1
row,Compound,potency estimated from few doses
1,NCCNS(=O)(=O)c1ccc(-c2ccnc3[nH]ccc23)cc1 [GSK977617A],257 nM
2,O=C1NC(=O)C(N2CCc3ccccc32)=C1c1ccccc1Cl [SB-373598],104 nM
3,Cl.Cl.NCC(C(=O)Nc1cc(Br)c(-c2ccnc3[nH]ccc23)s1)c1ccccc1.NCC(C(=O)Nc1cc(Br)c(-c2ccnc3[nH]ccc23)s1)c1ccccc1 (stereo not drawn) [GSK1269851A],109 nM
4,CC(C)N1CCC(n2cnc(-c3ccc(F)cc3)c2-c2ccnc(N)n2)CC1 [SB-223132],359 nM
5,CCn1c(-c2nonc2N)nc2c(C#CC(C)(C)O)nc(OCCNC)cc21.Cl [GSK949675A],70.4 nM
6,CN1C[C@@H]2Cn3c(c(C4=C(c5cn(C)c6ccccc56)C(=O)NC4=O)c4ccccc43)C[C@H]2C1.Cl [RO0320234-001],99 nM
7,CCn1c(-c2nonc2N)nc2c(C#CC(C)(C)O)nc(OCCN)cc21.CCn1c(-c2nonc2N)nc2c(C#CC(C)(C)O)nc(OCCN)cc21.Cl.Cl [GSK902056A],113 nM
8,Cc1ccc2c(-c3ccncc3)c(-c3ccc(F)cc3)nn2c1.Cl [GW461484A],434 nM

# Test system: GSK3B
# Set-up: species or system human, MV4-11 + K-562 + COLO205 + SK-N-BE2 + OVCAR-8
# Conditions: read-out: apparent Kd; compound concentrations:100 nM and 1000 nM (sheet 'Samples'); n = 1
row,Compound,potency estimated from few doses
1,NCCNS(=O)(=O)c1ccc(-c2ccnc3[nH]ccc23)cc1 [GSK977617A],361 nM
2,O=C1NC(=O)C(N2CCc3ccccc32)=C1c1ccccc1Cl [SB-373598],177 nM
3,Cl.Cl.NCC(C(=O)Nc1cc(Br)c(-c2ccnc3[nH]ccc23)s1)c1ccccc1.NCC(C(=O)Nc1cc(Br)c(-c2ccnc3[nH]ccc23)s1)c1ccccc1 (stereo not drawn) [GSK1269851A],417 nM
4,CC(C)N1CCC(n2cnc(-c3ccc(F)cc3)c2-c2ccnc(N)n2)CC1 [SB-223132],441 nM
5,CCn1c(-c2nonc2N)nc2c(C#CC(C)(C)O)nc(OCCNC)cc21.Cl [GSK949675A],91.5 nM
6,CN1C[C@@H]2Cn3c(c(C4=C(c5cn(C)c6ccccc56)C(=O)NC4=O)c4ccccc43)C[C@H]2C1.Cl [RO0320234-001],50.7 nM
7,CCn1c(-c2nonc2N)nc2c(C#CC(C)(C)O)nc(OCCN)cc21.CCn1c(-c2nonc2N)nc2c(C#CC(C)(C)O)nc(OCCN)cc21.Cl.Cl [GSK902056A],136 nM
8,Cc1ccc2c(-c3ccncc3)c(-c3ccc(F)cc3)nn2c1.Cl [GW461484A],493 nM

# Test system: HCK
# Set-up: species or system human, MV4-11 + K-562 + COLO205 + SK-N-BE2 + OVCAR-8
# Conditions: read-out: apparent Kd; compound concentrations:100 nM and 1000 nM (sheet 'Samples'); n = 1
row,Compound,potency estimated from few doses
1,NCCNS(=O)(=O)c1ccc(-c2ccnc3[nH]ccc23)cc1 [GSK977617A],765 nM
2,O=C1NC(=O)C(N2CCc3ccccc32)=C1c1ccccc1Cl [SB-373598],312 nM
3,Cl.Cl.NCC(C(=O)Nc1cc(Br)c(-c2ccnc3[nH]ccc23)s1)c1ccccc1.NCC(C(=O)Nc1cc(Br)c(-c2ccnc3[nH]ccc23)s1)c1ccccc1 (stereo not drawn) [GSK1269851A],554 nM
4,CC(C)N1CCC(n2cnc(-c3ccc(F)cc3)c2-c2ccnc(N)n2)CC1 [SB-223132],969 nM
5,CNC(=O)c1ccccc1Nc1nc(Nc2ccc(N3CCOCC3)cc2)ncc1Cl.Cl [GSK1576028A],676 nM
6,CN1C[C@@H]2Cn3c(c(C4=C(c5cn(C)c6ccccc56)C(=O)NC4=O)c4ccccc43)C[C@H]2C1.Cl [RO0320234-001],317 nM
7,Cc1ccc2c(-c3ccncc3)c(-c3ccc(F)cc3)nn2c1.Cl [GW461484A],755 nM
